Screens as filed in PubChem BioAssay.
TDP1 block = TDP1 (human) enzyme inhibition; hit rate 0.28% among 350,000; Q9NUW8; recombinant TDP1, AlphaScreen DNA substrate cleavage; Potency, µM (titrated, usually from 130 µM), for the others: at the highest dose activity change, negative = inhibition, most hits filed as inhibitors; note: nearly all actives have a fitted effect of over 40% in size
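AlphaScreen read-out: signal falls as enzyme removes the 3' tyrosine-FITC from a 5'-biotinylated DNA oligo (15 nM, 5 min, RT). Enzyme was E. coli-made recombinant Tdp1 at 1 nM, exposed to compound for 15 min beforehand; beads 10 ug/ml, 10 min.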
DT40 TDP1 CPT = DT40-hTDP1 cell growth loss with CPT; hit rate 12% among 420,000; chicken DT40 Tdp1-/-;hTDP1 cells + 20 nM CPT, ATP luminescence, 48 h; Potency, µM (highest dose often 46.2 µM), for the others: at the highest dose activity change, negative = growth inhibition, hits mostly inhibitors; note: nearly all actives have a fitted effect of over 55% in size
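Chicken DT40 Tdp1-/- cells complemented with human TDP1, 400 cells/well, exposed to compounds plus 20 nM camptothecin for at least 48 h at 37 C; viability read as ATP content by CellTiter-Glo luminescence.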
TDP1 cell noCPT = qHTS for Inhibitors of human tyrosyl-DNA phosphodiesterase 1 (TDP1): qHTS in cells in absence of CPT | DT40 Tdp1-/- hTDP1 cells, no CPT, ATP luminescence, 48 h | Potency, µM (highest dose often 46.2 µM), without a hit: top-dose activity change, negative = growth inhibition, usual class: inhibitors | hit rate 15% among 420,000; note: nearly all actives have a fitted effect of over 55% in size
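A cellular qHTS used chicken DT40 cells lacking endogenous Tdp1 but carrying stably transfected human TDP1. Compounds were applied without camptothecin, and cell growth kinetics were judged by ATP-dependent luminescence after ≥48 hr.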
RORgamma inh = ROR gamma (mouse) transcription inhibition. P51450. Drosophila S2 Gal4-RORgamma UAS-luciferase reporter, 20 h. Potency, µM (titrated, usually from 53.6 µM), for inactives: top-dose activity change, negative = inhibition, hits mostly inhibitors. hit rate 5.4% among 310,000. AID 2551; note: nearly all actives have a fitted effect of over 60% in size
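Drosophila S2 cells stably expressing Gal4-DBD/mouse RORγ fusion under metallothionein promoter plus UAS-luciferase; compound 1 h, then 700 uM CuSO4 induction for 20 h at ambient temperature; inhibition read as reduced luminescence.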
Gal4-VP16 FLuc = Gal4-VP16 reporter inhibition counter-screen | Drosophila S2 Gal4-VP16 UAS-luciferase, luminescence, 20 h | Potency, µM (titrated, usually from 53.6 µM), without a hit: top-dose activity, negative = inhibition, most hits filed as inhibitors | hit rate 3.5% among 310,000;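 note: Gal4-VP16 expression switched on by copper sulfate through the metallothionein promoter; nearly all actives have a fitted effect of over 50% in size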
* hit, by the source's call; ? = inconclusive; nt = no result shown; [ ] = dose if it differs, or a comment. Hits are enriched below; roughly 19% of the tested compounds scored in any of these assays. Calls come from the whole dose curve; as a rule, active = well fitted curve in the direction sought with a large enough effect; inconclusive = small, poorly fitted or top-dose-only effect, or another doubt; inactive = no such curve, though single readings can be large; an effect the other way counts as inactive or inconclusive. % is set by controls: 0 for no effect and ±100 for the full control effect; potency is the fitted concentration of half-maximal effect.

SMILES	TDP1 block	DT40 TDP1 CPT	TDP1 cell noCPT	RORgamma inh	Gal4-VP16 FLuc
CCN(c1ccccc1)S(=O)(=O)c1cc(Br)cc2c1N(C(=O)C1CC1)CC2	6%	16µM*	18µM*	nt	nt
COc1ccc(/C=C/C(=O)NCC(=O)N=Nc2c(O)[nH]c3ccc([N+](=O)[O-])cc23)cc1	50µM*	-9%	-16%	25%	0%
C[C@@H]1[C@H](c2ccccc2)OCCS(=O)(=O)N1Cc1cccc(C(F)(F)F)c1	nt	?	18µM*	nt	nt
COc1ccccc1-c1nnc(SCCN2CCOCC2)n1-c1ccc(C)cc1	-10%	-22%	-4%	4%	-3%
CCN(CC)C(=O)c1sc(NC(=O)c2ccc3c(c2)OCO3)c(C#N)c1C	5%	-5%	-27%	10%	6%
CC(C)CCN1CCC(Cc2ccccc2)(NC(=O)c2ccccc2)C1=O (configuration not stated)	1%	?	?	nt	nt
CCOc1ccccc1CNC(=O)c1cnn(-c2ccc(C)cc2)c1-n1cccc1	0%	?	21µM*	nt	nt
CCOc1ncccc1C(=O)Nc1c(C)n(C)n(-c2ccccc2)c1=O	2%	4%	-2%	0%	-6%
Cc1nn(Cc2noc(C(=O)NCCc3ccccn3)n2)c(C)c1Br	10%	9%	-11%	29%	18%
O=C(Nc1nnc(-c2cccs2)o1)c1cc(-c2ccccc2)nc2ccccc12	11%	13µM*	15µM*	1.4µM*	2.5µM*
COc1ccc(NS(=O)(=O)c2cccc(C(=O)OCC(=O)Nc3cc(C)on3)c2)cc1	4%	-7%	-3%	17%	-10%
CCN1CCN(Cc2ccc(NC(=O)c3cc(NC(=O)c4ccc5n[nH]nc5c4)cc(OC)c3)cc2C(F)(F)F)CC1	6%	12%	-7%	-13%	-4%
CC(C)CNC(=O)CCSc1nc(-c2ccc3c(c2)OCO3)cc(C(F)(F)F)n1	0%	nt	nt	nt	nt
O=C(CCc1ccccc1)OCC(=O)c1cccc([N+](=O)[O-])c1	3%	-5%	-15%	25%	1%
Cc1ccc(S(=O)(=O)NCc2nc3cccnc3n2Cc2ccccc2Cl)c(C)c1	1%	?	?	nt	nt
COc1ccc(Cn2c(C)nc3ccc([N+](=O)[O-])cc3c2=O)cc1	nt	?	21µM*	?	-11%
O=C(Nc1ccc(Br)cn1)c1cccc2ccccc12	nt	2.1µM*	2.1µM*	nt	nt
Cc1ccccc1Nc1ncc(C#N)c(N)n1	1%	4%	-3%	1%	3%
O=C(NN=Cc1ccc(Cl)cc1Cl)c1ccccc1	nt	-25%	?	nt	nt
Cc1ccc(C(=O)C[n+]2ccc3ccccc3c2)cc1	2%	?	15µM*	-1%	2%
COC(=O)C1=C(C(=O)OC)[C@@H]2N(C)c3ccc(OC)cc3[C@@]23C[C@@H](C(=O)OC)N(C(=O)c2cccs2)C3=N1	7%[12.3 µM]	-1%	-22%	9%	0%
COc1ccc(C2CC(c3ccccc3)=NN2C(=O)COC(=O)c2cccc(S(=O)(=O)N3CCOCC3)c2)cc1 (configuration not stated)	2%	-1%	?	5%	0%
O=C(NNC(=S)NC(=O)c1ccccc1[N+](=O)[O-])c1ccccc1[N+](=O)[O-]	10%	-2%	-4%	-27%	7%
C[C@H](CO)N1C[C@H](C)[C@@H](CN(C)Cc2ccc(Cl)c(Cl)c2)Oc2c(NS(=O)(=O)c3ccc(F)cc3)cccc2C1=O	3%	?	23µM*	nt	nt
CCCNC(=O)C1(C)CCCN(C(=O)c2c(F)ccc(C)c2F)C1 (configuration not stated)	nt	0%	-16%	nt	nt
COc1ccc2c(c1)-c1c(ssc1=S)C(C)(C)N2S(=O)(=O)c1ccc(C)cc1	11%	15µM*	5.2µM*	8.9µM*	-1%
COc1ccc(N(Cc2cc3cc(OC)ccc3[nH]c2=O)S(=O)(=O)c2ccc(NC(C)=O)cc2)cc1	4%	16µM*	8.2µM*	-7%	1%
